The test system of experiment [1] is Human papillomavirus type 1a protein E7 (residues 44-93). The experiment in a line: HPV1a E7 fragment binders on microarrays, primary screen, biochemical, small-molecule microarray, residues 44-93, 635 nm fluorescence (AID 1108).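 Also: E7 fragment applied at 1 µg/mL in TBST for 1 h at 4 C; score combines spot fluorescence with its signal to noise ratio.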 The note with it: small-molecule microarray binding, fluorescence 635 nm; higher = more signal.
Experiment [2] is described as follows: modulators of HCV replicon luciferase signal, primary screen, HCV replication inhibitor project, Huh7 cells, luciferase reporter (AID 1109).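 Also: huh7 hepatoma cells harbouring a luciferase neomycin HCV replicon reporter; luciferase luminescence as measure of HCV replicon replication; test concentration not given here.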 To be noted: 48 h, higher = more signal. On the technique in general: A replicon is a self-replicating genome or part of one, used to study replication in cells.
In experiment [3] the target is Left-right determination factor 2 (Homo sapiens) (UniProt O00292). The experiment in a line: LEFTY2 binders on small-molecule microarrays, primary screen, biochemical, small-molecule microarray, 635 nm fluorescence scan (AID 1110). The note with it: LEFTY2 binding, higher = more signal.
Left-right determination factor 2 (Homo sapiens), sequence (O00292 whole entry, looked up): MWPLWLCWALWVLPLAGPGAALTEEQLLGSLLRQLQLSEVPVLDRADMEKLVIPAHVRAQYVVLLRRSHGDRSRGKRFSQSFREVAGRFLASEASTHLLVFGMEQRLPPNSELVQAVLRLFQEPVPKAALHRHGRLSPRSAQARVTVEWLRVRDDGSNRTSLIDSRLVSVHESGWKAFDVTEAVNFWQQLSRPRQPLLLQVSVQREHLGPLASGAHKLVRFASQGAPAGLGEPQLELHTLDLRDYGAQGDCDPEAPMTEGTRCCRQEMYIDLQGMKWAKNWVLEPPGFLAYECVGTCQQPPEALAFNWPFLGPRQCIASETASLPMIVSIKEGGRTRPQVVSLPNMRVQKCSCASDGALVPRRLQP
Experiment [4] has as its target Calmodulin-1 (Homo sapiens) (UniProt P0DP23). The experiment in a line: CALM1 binders on microarrays, EGTA buffer, profiling panel, biochemical, small-molecule microarray, Cy5-labelled CALM1 (AID 1111).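 Also: labelled calmodulin applied in Tris saline Tween buffer holding calcium plus EGTA and DTT.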 The note with it: Cy5-CALM1 binding fluorescence, higher = more signal.
Experiment [5] shares this target. Kind of experiment: calcium-bound CALM1 binders on microarrays, profiling panel, artefact control for SMM control-protein annotation, biochemical, small-molecule microarray, Cy5-labelled CALM1, plus calcium (AID 1112).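 Also: score merges spot fluorescence with signal to noise from triplicate slides.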 To be noted: Cy5-CALM1 binding fluorescence, higher = more signal.
Experiment [6] in a line: small-molecule microarray binders of probe aWnt5a, primary screen, biochemical, biotinylated probe, 635/667 nm fluorescence (AID 1113).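 Also: score merges 667 nm fluorescence intensity with signal-to-noise per printed feature.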 The note with it: higher = more signal.
The nature of experiment [7]: small-molecule microarray binders of probe aShh, primary screen, biochemical, biotinylated probe, 635/667 nm fluorescence (AID 1114).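 Also: probe is biotin-labelled aShh protein from a stem cell growth factor screen; measures binding of labelled protein to compounds printed on the slide; score merges feature fluorescence at 667 nm with signal-to-noise.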 The note with it: higher = more signal.
Experiment [8] can be described thus: small-molecule microarray binders of probe aNog, primary screen, biochemical, biotinylated probe, 635/667 nm fluorescence (AID 1115).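 Also: probe is biotinylated aNog protein used at 0.15 µg/mL for 1 h at 4 C; z-score combines 667 nm fluorescence of each spot with its signal to noise.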 To be noted: higher = more signal.
Experiment [9] concerns the target Torsin-1A-interacting protein 1 (Homo sapiens) (UniProt Q5JTV8). Kind of experiment: LAP1 binders from COS7 cell lysate, primary screen, small-molecule microarray, 635/667 nm fluorescence (AID 1116). To be noted: COS7-hLAP1 lysate binding, 635 nm fluorescence, higher = more signal.
Experiment [10] concerns the target Alpha-bungarotoxin (Bungarus multicinctus) (UniProt P60615). The experiment in a line: alpha-bungarotoxin binders on microarray, profiling panel, artefact control for SMM control protein annotation, biochemical, small-molecule microarray, Alexa647 label, 635/667 nm fluorescence (AID 1117). The note with it: alpha-BTX-A647 binding fluorescence, higher = more signal.

Alpha-bungarotoxin (Bungarus multicinctus), sequence (P60615 whole entry, looked up): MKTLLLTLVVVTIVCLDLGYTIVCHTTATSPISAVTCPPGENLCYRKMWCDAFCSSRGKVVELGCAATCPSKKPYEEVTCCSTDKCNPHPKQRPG
Torsin-1A-interacting protein 1 (Homo sapiens), sequence (Q5JTV8 whole entry, looked up): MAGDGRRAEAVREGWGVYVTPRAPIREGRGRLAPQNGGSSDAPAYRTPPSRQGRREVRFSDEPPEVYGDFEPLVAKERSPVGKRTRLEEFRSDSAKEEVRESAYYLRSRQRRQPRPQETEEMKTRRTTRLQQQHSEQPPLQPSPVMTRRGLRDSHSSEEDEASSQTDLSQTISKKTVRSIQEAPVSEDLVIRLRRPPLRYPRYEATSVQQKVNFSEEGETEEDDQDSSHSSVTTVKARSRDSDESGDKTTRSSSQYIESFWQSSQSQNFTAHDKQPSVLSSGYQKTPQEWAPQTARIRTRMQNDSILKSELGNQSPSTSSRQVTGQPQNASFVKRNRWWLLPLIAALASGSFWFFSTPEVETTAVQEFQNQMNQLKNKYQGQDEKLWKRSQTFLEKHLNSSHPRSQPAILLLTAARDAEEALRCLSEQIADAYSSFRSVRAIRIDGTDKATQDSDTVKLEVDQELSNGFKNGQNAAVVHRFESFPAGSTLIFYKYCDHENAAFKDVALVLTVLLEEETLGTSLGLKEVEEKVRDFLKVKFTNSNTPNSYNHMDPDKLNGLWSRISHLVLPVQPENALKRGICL

For `COc1cc2c(cc1O)C(c1ccc(CN3CCCC3)cc1)N(Cc1cc3c(cc1Br)OCO3)CC2` (stereo not given), the composite z-score was -1.28 in [1]; -0.248 in experiment [3]; 1.47 in [4]; 0.91 in [5]; -0.109 in experiment [6]; -0.2 in experiment [7]. Also, the composite z-score in [8] was 0.114; in experiment [9], 0.16; in [10], 0.132. Further, the z-score in experiment [2] is -2.92.
In the case of `CC(c1ccccc1)C(O)C1C=CC2C(=O)N(C)C(=O)C2N1Nc1ccccc1` (stereo not given), the composite z-score was 1.23 in experiment [1]; -0.541 in experiment [3]; 2 in experiment [4]; 0.735 in experiment [5]; 0.157 in experiment [6]; 0.208 in experiment [7]. Moreover, the composite z-score turned out to be 0.462 in [8], 0.694 in [9] and 2.06 in [10]. Also, in experiment [2], the z-score is -0.684.
Take `COc1ccc(CCNC(=O)[C@@H]2c3ccccc3C(=O)N(C3CCCCC3)[C@H]2c2ccc(CO)cc2)cc1`: the composite z-score in experiment [1] was 1.48; in experiment [3], -0.306; in experiment [4], 0.112; in experiment [5], -0.184; in experiment [6], -0.0403; in experiment [7], 0.0098. The composite z-score in experiment [8] is -0.402; in experiment [9] it was -0.17; in experiment [10] it was 0.371. Moreover, in [2], the z-score is -1.82.
In the case of `C=C[C@@H](OC)[C@H](OC(=O)Nc1ccc(OC)cc1)c1ccc(O)c(F)c1`, the composite z-score is 0.392 in experiment [1]; -0.227 in experiment [3]; -1.84 in [4]; -1.47 in [5]; -0.208 in experiment [6]; 0.0796 in experiment [7]. For the same molecule, the composite z-score in [8] is -0.834; in experiment [9] it was 0.302; in experiment [10] it was -0.839. In experiment [2], this molecule gave a z-score of 0.859.
Consider `CN(C)CCCCCCNC(=O)[C@@H]1C[C@@H]2C(=O)N3CCC[C@H]3C(=O)N2[C@@H]1c1cccc(OCCO)c1`, for which the composite z-score in experiment [1] was 0.35; in [3], 0.944; in [4] it was -0.215; in experiment [5] it was -1.74; in experiment [6] it was 0.0566; in experiment [7], 0.176. The composite z-score in [8] came out at 0.822; in [9], 2.07; in experiment [10] it was 1.79. The z-score in experiment [2] stood at 0.857.
In the case of `CCCCCCCCCCC(O)C1C=CC2C(=O)N(c3ccccc3)C(=O)C2N1Nc1ccc(C#N)cc1` (stereo not given), the composite z-score was 1.38 in experiment [1]; -0.157 in experiment [3]; 2.48 in experiment [4]; 1.19 in experiment [5]; 0.203 in experiment [6]; -0.164 in experiment [7]. Moreover, the composite z-score in [8] is -0.889; in experiment [9] it was 1.47; in experiment [10] it was 1.19. For the same molecule, the z-score in experiment [2] is -1.57.
In the case of `COCCOC(=O)N1C(=O)[C@@]2(c3cc(C#CC4(O)CCCCCC4)ccc31)[C@H](c1ccc(O)cc1)N1[C@H](c3ccccc3)[C@H](c3ccccc3)OC(=O)[C@H]1[C@@H]2C(=O)N1CCN(c2ncccn2)CC1`, the composite z-score in experiment [1] is 1.35; in [3], 0.45; in experiment [4] it was 1.83; in [5], 0.18; in experiment [6], 0.0375; in experiment [7], 0.679. Besides, the composite z-score in experiment [8] was -0.679; in experiment [9], 1.21; in experiment [10] it was 0.383. In addition, in experiment [2], the z-score is -1.58.
As to `C=CCN1Cc2ccccc2[C@@H]2OC(c3ccc(OCCCO)cc3)=N[C@]2(CC=C)C1=O`, the composite z-score was 0.139 in experiment [1]; 0.718 in experiment [3]; 0.698 in experiment [4]; -0.0856 in experiment [5]; 0.128 in [6]; 0.0469 in [7]. Further, the composite z-score in experiment [8] worked out at 0.634; in experiment [9], 2.02; in experiment [10] it was 2.04. Moreover, the z-score in experiment [2] is -1.43.
For `Cc1ccc(NN2C(C(O)c3c(F)cccc3Cl)C=CC3C(=O)N(C4CCCCC4)C(=O)C32)cc1` (stereo not given), the composite z-score was 0.51 in experiment [1]; -0.348 in experiment [3]; 1.96 in [4]; 1.14 in experiment [5]; -0.0179 in experiment [6]; 0.261 in experiment [7]. In addition, the composite z-score in [8] is 1.22; in experiment [9], 0.983; in experiment [10], 1.93. The z-score in [2] was -1.26.
As to `CCOC(=O)C1=C[C@@H](C(C)C)N(S(=O)(=O)c2ccc(C)cc2)[C@H]1c1ccc(C(F)(F)F)cc1`, the composite z-score is 1.4 in experiment [1]; 0.499 in experiment [3]; 1.07 in experiment [4]; -0.0824 in experiment [5]; -0.0607 in experiment [6]; 0.296 in experiment [7]. Further, the composite z-score came to 0.868 in experiment [8], 0.76 in experiment [9] and 1.06 in experiment [10]. This molecule displayed a z-score in experiment [2] of -0.972.
`CC(C)[Si](C#CCCCC#N)(O[C@H](c1ccccc1)c1cn(Cc2ccccc2)nn1)C(C)C`: the composite z-score in [1] was 0.157; in [3] it was -0.0465; in experiment [4], -0.321; in [5] it was -0.458; in [6] it was -0.252; in [7], 0.0469. The composite z-score was 0.111 in [8], 0.439 in experiment [9] and -0.199 in [10]. This molecule also gave a z-score in experiment [2] of -0.147.
`COCCOC(=O)N1C(=O)[C@@]2(c3ccccc31)[C@H](c1ccc(O)cc1)N1[C@H](c3ccccc3)[C@H](c3ccccc3)OC(=O)[C@H]1[C@@H]2C(=O)N1CCN(c2ncccn2)CC1`: the composite z-score in experiment [1] was 1.29; in [3], 0.332; in experiment [4] it was 0.667; in [5] it was 0.618; in experiment [6] it was -0.0084; in experiment [7], 0.0469. Further, the composite z-score worked out at 0.927 in [8], 0.675 in experiment [9] and 0.692 in [10]. This molecule showed a z-score in experiment [2] of -1.51.
For the molecule `COC(=O)[C@@]1(Cc2ccc(OC)cc2)[C@H]2c3cc(C(=O)N(C)C)n(Cc4ccc(OC(F)(F)F)cc4)c3C[C@H]2CN1C(=O)c1ccccc1`, the composite z-score was 0.38 in experiment [1]; -0.0954 in experiment [3]; 0.417 in experiment [4]; 0.267 in experiment [5]; -0.0807 in experiment [6]; 0.337 in [7]. The composite z-score is 0.196 in experiment [8], 1.58 in experiment [9] and -0.114 in [10]. The molecule also registered a z-score in experiment [2] of -3.63.
`C=CC[C@]1(C(=O)N2CCOCC2)COC(c2ccc(OCCCO)cc2)=N1`: the composite z-score is 1.53 in experiment [1]; -0.233 in experiment [3]; 1.64 in [4]; -0.497 in experiment [5]; -0.0236 in experiment [6]; 0.381 in experiment [7]. Further, the composite z-score in [8] was found to be 1.11; in [9] it was 1.98; in experiment [10] it was 2.21. Further, the z-score in experiment [2] is -0.164.
Turning to `CCCN1C(=O)[C@@]2(Cc3ccccc31)N=C(c1ccc(OCCCO)cc1)O[C@H]2c1ccccc1`, the composite z-score in experiment [1] was 1.41; in experiment [3] it was -0.256; in experiment [4], 0.354; in [5] it was -0.29; in experiment [6], 0.0857; in experiment [7] it was 0.123. In addition, the composite z-score was determined as 0.587 in [8], 1.28 in [9] and 1.17 in experiment [10]. The same molecule registered a z-score in experiment [2] of -2.52.
Regarding `COCC(=C=CC[C@H](O)c1ccc(OCCO)cc1)CCO`, the composite z-score in [1] is 0.364; in experiment [3] it was 0.774; in [4] it was -0.31; in [5] it was -0.618; in experiment [6], -0.0239; in experiment [7] it was -0.138. Besides, the composite z-score in experiment [8] is -0.0898; in [9] it was 1.6; in experiment [10] it was -0.829. The molecule also returned a z-score in [2] of -0.794.
With `CCCCCCCCCC(O)C1C=CC2C(=O)N(c3ccccc3)C(=O)C2N1Nc1cc(OC)c(OC)c(OC)c1` (stereo not given), the composite z-score in experiment [1] was 0.903; in experiment [3], -1.12; in experiment [4], 1.01; in experiment [5], 1.03; in experiment [6], -0.0685; in [7], 0.239. The composite z-score in experiment [8] was 0.641; in [9], 0.559; in [10], 0.774. Besides, in experiment [2], the z-score is -2.58.
Take `COCCOC(=O)N1C(=O)[C@@]2(c3cc(C#CCNC(N)=O)ccc31)[C@H](C(N)=O)[C@H]1C(=O)O[C@H](c3ccccc3)[C@H](c3ccccc3)N1[C@@H]2c1ccccc1OCCO`: the composite z-score in experiment [1] was 0.989; in [3], 0.467; in experiment [4], 0.318; in experiment [5], -0.304; in experiment [6], -0.129; in experiment [7] it was -0.0977. In addition, the results for the composite z-score in [8], in experiment [9] and in experiment [10] were -0.288, 1.26 and 1.06, respectively. For the same molecule, the z-score in experiment [2] is -0.814.

The record behind these values is PubChem BioAssay.
